Assay outcomes (PubChem)
Pf Dd2 growth – qHTS Primary assay for Inhibitors of Plasmodium falciparum Dd2 growth in vitro | Potency, µM (titrated, usually from 28.9 µM), most hits filed as inhibitors | P. falciparum Dd2 growth, SYBR Green, 72 h | actives 4.3% (n = 120,000); active = well fitted inhibition curve with a large enough effect; note: nearly all actives have a fitted effect of over 65% in size
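Infected erythrocytes (Dd2, 0.3% parasitemia, 2.5% hematocrit final) are added to compound in RPMI-1640/Albumax II medium, grown 72 h at 37C in low oxygen, then lysed with saponin/Triton-X containing SYBR Green and read by fluorescence.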
Large screens that a line does not name were inactive. Many of the other results were omitted from the sample, so hits are more common in it than they were.

COc1ccc(CN2CCc3oc(C)c(C(=O)NCc4cccnc4)c3C2)cc1	Pf Dd2 growth 11µM
COCCOc1ccc2c(n1)CCN(C(=O)c1ccccc1C)C2	none
O=C1c2c(nc(COc3ccc4c(c3)OCO4)n2Cc2ccccc2)NCCN1Cc1cccc(Cl)c1	none
Cn1ccc2c(C(=O)NCc3cccnc3)nc(-c3cccnc3)cc21	none
C[C@@H](NC(=O)C[C@@H]1c2nc(NC(=O)CC(C)(C)C)sc2C[C@@H]2[C@](C)(CO)[C@H](O)CC[C@]21C)c1ccccc1	Pf Dd2 growth 11µM
O=C(Nc1ccc([C@H]2OCC(=O)N(Cc3cccnc3)[C@@H]2CO)cc1)C1CCC1	none
COc1cc(SC)ccc1C(=O)N[C@H]1C[C@H]2C(=O)Nc3ccc(-c4ccc5c(c4)OCO5)cc3C(=O)N2C1	none
COCC1CN(C)CC12CCN(S(=O)(=O)c1cnc[nH]1)CC2 (stereo not drawn)	none
COc1ccc(CN(Cc2ccco2)C(=O)COc2ccccc2Cl)cc1	none
CCOc1ccc(N(C(=O)Cn2nnc3ccccc32)C(C(=O)NCc2ccccc2)c2ccc(OC)cc2)cc1 (stereo not drawn)	none
CCS(=O)(=O)N[C@H](Cc1ccccc1)C(=O)N1CCOCCNC(=O)CC1	none
Cc1cc(C)c(CNC(=O)c2nc(-c3ccccc3)cc3[nH]ccc23)c(=O)[nH]1	none
CC1(C)CN(C(=O)c2csc(Cc3ccccc3)n2)CC1(C)O (stereo not drawn)	none
COc1ccc2[nH]c3c(c2c1)CCNC31CCN(C(=O)c2c(C)noc2C)CC1	none
CCOc1ccc(CC(=O)N2CCC(n3cc(-c4nc(C(C)C)no4)nn3)C2)cc1 (stereo not drawn)	none
CN(C)CCNC(=O)c1nc2nc(-c3ccccc3)c(-c3ccccc3O)cc2n1C	Pf Dd2 growth 5.6µM
CN(C)c1cccc(C(=O)NC2CCN(c3cnn(C)c(=O)c3)CC2)c1	none
COCCNC(=O)[C@@H]1C[C@H](Oc2ccccc2)CN1S(=O)(=O)c1cccs1	none
O=C(NC1C[C@H]2CC[C@@H](C1)N2C(=O)C1CCCC1)c1ccncc1 (stereo partly drawn)	none
O=C(c1nc(-c2cccnc2)c2ccccn12)N1CCN(c2ncccn2)CC1	none
Cc1c(C)n(Cc2ccccc2)c2ccc(C(=O)NC(C)c3ccccc3)cc12 (stereo not drawn)	none
COc1ccc(-c2cc(-c3cccc(O)c3)cn3cncc23)cc1	Pf Dd2 growth 1.3µM
c1ccc(-c2ccc3ncc(Nc4cnccn4)n3n2)cc1	none
Cc1ccc(C)c(S(=O)(=O)N2CCN(C3CCN(Cc4cccnc4)C3=O)CC2)c1 (stereo not drawn)	none
CCOc1ccccc1NC(=O)c1c(NC(=O)c2ccncc2)sc2c1CCC(C(C)(C)C)C2 (stereo not drawn)	none
CC(=O)Nc1ccc(Nc2nc3c(S(=O)(=O)c4cc(C)ccc4C)nnn3c3ccsc23)cc1	none
Cc1noc(-c2ccccc2Cl)c1C(=O)N1CCC(Cc2ccccc2)CC1	none
O=C(NC1CCN(c2cnn(Cc3ccccc3)c(=O)c2)CC1)c1ccsc1	Pf Dd2 growth 10µM
O=C(NCC1CC1)c1csc(N2CCN(c3ccccc3F)CC2)n1	none
Cc1ccc(-c2cc3c(ccn3C(C)C)c(C(=O)NCc3c(C)cc(C)[nH]c3=O)n2)cn1	Pf Dd2 growth 7.1µM
Cc1ccc(C(=O)NC(C(=O)N2CCCC2)C2CCN(C(=O)CC(C)C)CC2)cc1 (stereo not drawn)	none
CCNC(=O)CCc1c(C)nn(-c2cccc(C)c2)c1Oc1ccccc1C	none
CN(Cc1ccccc1)C(=O)C[C@@H]1CCNC[C@@H]1Cc1cc(CN(C)c2ccccc2)on1	none
O=C(CCC1CCCN(Cc2cnc(-c3ccccc3)s2)C1)Nc1ccccc1F (stereo not drawn)	Pf Dd2 growth 14.1µM
Cc1ccc(NC(=O)N2CCc3c(C(=O)NCCc4ccccn4)cccc32)cc1	none
COc1ccc(CC(=O)Nc2ccc([C@@H](O)[C@H]3COCC(=O)N3Cc3ccccc3F)cc2)cc1	none
O=C(CCCCCn1c(=O)[nH]c2ccccc2c1=O)NCCc1ccccc1	none
Cn1cc(CN2C[C@H](C(=O)Nc3ccccc3)C[C@@H]2c2cccc(C(F)(F)F)c2)cn1	none
CC(C)N1CCN(C(=O)C2CCN(C(=O)N3CC4CC(C3)[C@H]3CCCC(=O)N3C4)CC2)CC1 (stereo partly drawn)	none
O=C(CN1C(=O)COc2ccc(C(=O)COc3cccc(F)c3)cc21)NCc1ccc(F)cc1	none
CCS(=O)(=O)c1c(Nc2cc(C)ccc2C)sc(C(=O)c2ccccc2)c1N	none
COc1cccc(C(=O)NCCn2ccn3nc(-c4ccc(C)cc4C)cc3c2=O)c1OC	none
O=C(c1cccnc1)N1CCCCC1c1nc(C2CC2)n[nH]1 (stereo not drawn)	none
COc1ccc(NC(=O)c2oc3c(c2C)-c2nn(Cc4c(F)cccc4Cl)cc2CC3)c(OC)c1	none
Cc1noc([C@@H]2CN(Cc3cccc(Cl)c3)C[C@H]2CO)n1	none
CCc1noc(-c2cn(C3CCCN(C(=O)c4ccc(F)cc4)C3)nn2)n1 (stereo not drawn)	none
COc1cccc(-c2cc(-c3cn[nH]c3)c3cncn3c2)c1	none
COc1ccccc1C(O)c1nc(Nc2cccc(F)c2)n[nH]1 (stereo not drawn)	none
Cc1nnc([C@H]2CCN(Cc3ccccc3)C2)o1	none
COc1ccc(C2(C(=O)NCCc3ccc(F)cc3)CCOCC2)cc1	none
FC(F)(F)Oc1ccc(Nc2cnc3ccc(N4CCOCC4)nn23)cc1	Pf Dd2 growth 11µM
CCc1cccc2c(C(CC(=O)NCCc3ccccc3)c3cccc4c3OCO4)c[nH]c12 (stereo not drawn)	none
COc1ccc2cc(C(=O)N3CCC4(CC3)CC(O)CCO4)[nH]c2c1 (stereo not drawn)	none
CN(Cc1ccc(N2CCCCC2)cc1)C(=O)CCC[C@H]1NC[C@@H]2C[C@H]1CN(Cc1ccccc1)C2	Pf Dd2 growth 4.5µM
COCCC(=O)N1CCCCCCNC(=O)CC1c1ccccc1 (stereo not drawn)	none
CC(=O)c1cc(C(=O)NC2CCCN(c3nc4ccccc4s3)C2)[nH]n1 (stereo not drawn)	none
CN(Cc1ccc(C(F)(F)F)cc1)C1CCc2ccccc21 (stereo not drawn)	none
Cc1ccc(NC(=O)N2CCC(Cc3nncn3Cc3ccccc3)C2)cc1C (stereo not drawn)	none
CCOc1cc(-c2cc(C(=O)O)c3c(-c4ccccc4)[nH]nc3n2)ccc1O	none
O=C(NCc1ccc2c(c1)OCO2)c1cnc2c(c1)N(Cc1ccccc1)CCC2	none
CN1C(=O)C(c2ccccc2)CC12CCN(C(=O)C1CCCC1)CC2 (stereo not drawn)	none
Cc1cnc(-c2cccnc2)n1C1CCCN(C(=O)C2CC2)C1 (stereo not drawn)	none
CCc1ccc(-n2nc(C)c3c(C)cc(=O)n(CC(=O)N(CC)Cc4ccccc4)c32)cc1	Pf Dd2 growth 8.9µM
O=C(CCn1cnc2ccccc21)N1CCn2nc(Cc3ccccc3)cc2C1	none
O=[S+]1([O-])NC2(CCCN(Cc3cncs3)C2)CNc2ccccc21 (stereo not drawn)	none
CCOc1ccc(NC(=O)c2nnn3cc(C)[nH]c(=O)c23)cc1	Pf Dd2 growth 0.63µM
CN(CC1CCOCC1)S(=O)(=O)Cc1cccc(Cl)c1	none
